# ChEMBL document CHEMBL3988442, “University of Dundee, Small-Polar-MMV Screening Library” (2021)
# For some of these results: Measured potencies and affinities stand elsewhere.
# Experiments:
# Design in all cases: scale not given: direction of the effect not stated beside the values
# [1] = molecular target: Protein translocase subunit SecA (Escherichia coli (strain K12)) (UniProt P10408); test: Assay to Identify E. coli SecA ATPase Inhibitors; type: functional; conditions: 30 µM
# [2] = molecular target: T1, Ubiquitin-activating enzyme e1, putative (Leishmania donovani (strain BPK282A1)) (UniProt E9BSI1); test: Leishmania donovani Ubiquitin Activating Enzyme (LdE1); type: functional; conditions: 30 µM
# T1 sequence (whole entry): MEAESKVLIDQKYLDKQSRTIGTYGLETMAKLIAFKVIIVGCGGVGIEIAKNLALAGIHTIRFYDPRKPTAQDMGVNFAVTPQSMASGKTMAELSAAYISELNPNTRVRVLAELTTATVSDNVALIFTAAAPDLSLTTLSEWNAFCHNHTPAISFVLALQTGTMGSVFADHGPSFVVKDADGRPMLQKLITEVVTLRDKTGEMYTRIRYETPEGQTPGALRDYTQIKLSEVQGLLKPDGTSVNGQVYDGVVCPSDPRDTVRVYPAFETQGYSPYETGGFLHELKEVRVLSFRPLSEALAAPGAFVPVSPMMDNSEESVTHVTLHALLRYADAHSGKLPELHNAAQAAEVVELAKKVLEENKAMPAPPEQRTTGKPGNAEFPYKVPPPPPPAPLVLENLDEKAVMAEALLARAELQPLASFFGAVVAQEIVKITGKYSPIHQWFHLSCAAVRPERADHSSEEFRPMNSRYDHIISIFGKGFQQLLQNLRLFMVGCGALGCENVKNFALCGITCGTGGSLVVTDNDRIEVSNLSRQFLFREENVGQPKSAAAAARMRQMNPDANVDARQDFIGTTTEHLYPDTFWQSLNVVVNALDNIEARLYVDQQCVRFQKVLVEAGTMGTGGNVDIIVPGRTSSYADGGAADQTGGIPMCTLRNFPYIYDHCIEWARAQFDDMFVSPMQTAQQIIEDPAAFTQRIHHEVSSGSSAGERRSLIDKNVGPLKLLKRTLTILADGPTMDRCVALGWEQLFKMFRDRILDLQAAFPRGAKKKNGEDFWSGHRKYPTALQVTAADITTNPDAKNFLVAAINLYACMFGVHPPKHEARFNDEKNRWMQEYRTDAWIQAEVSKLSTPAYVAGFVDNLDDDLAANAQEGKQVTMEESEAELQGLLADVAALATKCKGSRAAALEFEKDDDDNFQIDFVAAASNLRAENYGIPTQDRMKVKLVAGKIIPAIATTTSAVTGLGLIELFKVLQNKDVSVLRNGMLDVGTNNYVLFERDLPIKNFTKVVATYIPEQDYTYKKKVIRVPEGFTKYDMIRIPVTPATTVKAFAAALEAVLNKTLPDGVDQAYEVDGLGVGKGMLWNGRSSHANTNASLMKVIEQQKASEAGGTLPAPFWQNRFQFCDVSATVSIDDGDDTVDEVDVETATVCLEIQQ
# [3] = molecular target: AMP-activated protein kinase, AMPK (Homo sapiens) (UniProt P54646+O43741+P54619+Q9UGJ0+Q9Y478+Q13131+Q9UGI9); test: AMP-dependent Kinase enzyme assay. An in vitro enzyme assay that detects ADP turnover that is directly proportional to AMPK activity. This uses naive AMPK that is activated during the assay with MK-8722; type: functional; conditions: 30 µM
# [4] = molecular target: Sialic acid-binding Ig-like lectin 9 (Homo sapiens) (UniProt Q9Y336); test: Hs-Siglec9 ALPHAscreen SOP 20170721; conditions: 10 µM
# Trypanosoma cruzi = test: Trypanosoma cruzi phosphomannomutase and mannose-1-phosphate guanylyltransferase assay; type: functional; conditions: 10 µM
# [5] = molecular target: T2, Arginase-2, mitochondrial (Homo sapiens) (UniProt P78540); test: in vitro enzyme assay to detect the production of urea directly proportional to the activity of Arginase II; type: functional; conditions: 33.3 µM; also: in the data most compounds retested in dose-response had high values
# T2 sequence (whole entry): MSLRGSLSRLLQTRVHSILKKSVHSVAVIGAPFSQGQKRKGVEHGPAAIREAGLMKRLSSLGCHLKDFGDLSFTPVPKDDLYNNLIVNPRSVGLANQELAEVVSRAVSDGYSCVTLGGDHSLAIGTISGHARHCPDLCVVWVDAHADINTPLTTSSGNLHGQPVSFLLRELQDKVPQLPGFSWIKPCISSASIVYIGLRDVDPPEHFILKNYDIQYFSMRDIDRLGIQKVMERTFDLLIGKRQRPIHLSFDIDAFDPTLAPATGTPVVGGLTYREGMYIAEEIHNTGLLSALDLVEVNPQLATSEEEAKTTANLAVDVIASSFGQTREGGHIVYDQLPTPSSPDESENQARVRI
# [6] = molecular target: T3, Proteasome subunit beta (Trypanosoma cruzi) (UniProt O96673); test: Trypanosoma cruzi proteasome chymotrypsin-like activity (TcProtChymo) assay.; also: in the data most compounds retested in dose-response had high values; type: functional; conditions: 9.37 µM
# T3 sequence (whole entry): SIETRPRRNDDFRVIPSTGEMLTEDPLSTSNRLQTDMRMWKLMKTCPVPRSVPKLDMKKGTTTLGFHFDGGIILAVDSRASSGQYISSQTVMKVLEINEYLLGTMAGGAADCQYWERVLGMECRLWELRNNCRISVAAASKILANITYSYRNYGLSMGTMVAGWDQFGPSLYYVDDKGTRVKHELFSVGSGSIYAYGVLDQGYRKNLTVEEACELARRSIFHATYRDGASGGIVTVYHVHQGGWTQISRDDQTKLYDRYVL
# Homo sapiens = species on record: Homo sapiens; test: To identify inhibition of the IFN signalling (Jak-Stat) pathway via expression of an eGFP reporter gene under the control of an IFN-stimulated response element (ISRE) containing MxA promoter.; type: functional; conditions: 30 µM
# [7] = molecular target: T4, Tyrosyl-tRNA synthetase, putative (Trypanosoma cruzi (strain CL Brener)) (UniProt Q4DSP6); test: Trypanosoma cruzi tyrosyl tRNA synthetase (TcYRS) _High Tyrosine SOP; type: functional; conditions: 30 µM; also: in the data most compounds retested in dose-response had high values
# T4 sequence (whole entry): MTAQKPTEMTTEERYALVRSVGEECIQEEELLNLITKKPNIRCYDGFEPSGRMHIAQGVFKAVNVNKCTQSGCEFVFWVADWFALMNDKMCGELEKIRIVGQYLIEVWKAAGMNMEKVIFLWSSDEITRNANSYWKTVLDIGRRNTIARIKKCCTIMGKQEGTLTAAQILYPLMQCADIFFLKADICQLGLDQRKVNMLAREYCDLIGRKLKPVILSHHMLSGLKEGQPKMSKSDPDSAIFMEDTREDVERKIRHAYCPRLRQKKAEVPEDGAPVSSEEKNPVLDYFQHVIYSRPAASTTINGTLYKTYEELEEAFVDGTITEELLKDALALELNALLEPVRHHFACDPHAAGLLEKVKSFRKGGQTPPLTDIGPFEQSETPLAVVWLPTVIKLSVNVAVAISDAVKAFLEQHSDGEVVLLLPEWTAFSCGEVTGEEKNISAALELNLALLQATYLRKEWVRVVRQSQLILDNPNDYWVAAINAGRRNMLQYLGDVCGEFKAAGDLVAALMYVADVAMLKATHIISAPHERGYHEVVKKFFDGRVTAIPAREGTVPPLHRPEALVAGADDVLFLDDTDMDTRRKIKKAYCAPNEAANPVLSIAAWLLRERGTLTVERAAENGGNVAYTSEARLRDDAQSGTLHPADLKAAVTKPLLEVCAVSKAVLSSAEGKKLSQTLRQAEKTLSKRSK
# [8] = molecular target: T4, Tyrosyl-tRNA synthetase, putative (Trypanosoma cruzi (strain CL Brener)); test: Trypanosoma cruzi tyrosyl tRNA synthetase (TcYRS) SOP; type: functional; conditions: 30 µM
# [9] = molecular target: Chromo domain-containing protein 1 (Saccharomyces cerevisiae (strain ATCC 204508 / S288c) (Baker's yeast)) (UniProt P32657); test: ScCHD-1 Enzyme Inhibition Assay; type: functional; conditions: 30 µM; also: in the data most compounds retested in dose-response had high values
# Chain of Chromo domain-containing protein 1 (Saccharomyces cerevisiae (strain ATCC 204508 / S288c) (Baker's yeast)) (P32657 whole entry, the tested form may be a part): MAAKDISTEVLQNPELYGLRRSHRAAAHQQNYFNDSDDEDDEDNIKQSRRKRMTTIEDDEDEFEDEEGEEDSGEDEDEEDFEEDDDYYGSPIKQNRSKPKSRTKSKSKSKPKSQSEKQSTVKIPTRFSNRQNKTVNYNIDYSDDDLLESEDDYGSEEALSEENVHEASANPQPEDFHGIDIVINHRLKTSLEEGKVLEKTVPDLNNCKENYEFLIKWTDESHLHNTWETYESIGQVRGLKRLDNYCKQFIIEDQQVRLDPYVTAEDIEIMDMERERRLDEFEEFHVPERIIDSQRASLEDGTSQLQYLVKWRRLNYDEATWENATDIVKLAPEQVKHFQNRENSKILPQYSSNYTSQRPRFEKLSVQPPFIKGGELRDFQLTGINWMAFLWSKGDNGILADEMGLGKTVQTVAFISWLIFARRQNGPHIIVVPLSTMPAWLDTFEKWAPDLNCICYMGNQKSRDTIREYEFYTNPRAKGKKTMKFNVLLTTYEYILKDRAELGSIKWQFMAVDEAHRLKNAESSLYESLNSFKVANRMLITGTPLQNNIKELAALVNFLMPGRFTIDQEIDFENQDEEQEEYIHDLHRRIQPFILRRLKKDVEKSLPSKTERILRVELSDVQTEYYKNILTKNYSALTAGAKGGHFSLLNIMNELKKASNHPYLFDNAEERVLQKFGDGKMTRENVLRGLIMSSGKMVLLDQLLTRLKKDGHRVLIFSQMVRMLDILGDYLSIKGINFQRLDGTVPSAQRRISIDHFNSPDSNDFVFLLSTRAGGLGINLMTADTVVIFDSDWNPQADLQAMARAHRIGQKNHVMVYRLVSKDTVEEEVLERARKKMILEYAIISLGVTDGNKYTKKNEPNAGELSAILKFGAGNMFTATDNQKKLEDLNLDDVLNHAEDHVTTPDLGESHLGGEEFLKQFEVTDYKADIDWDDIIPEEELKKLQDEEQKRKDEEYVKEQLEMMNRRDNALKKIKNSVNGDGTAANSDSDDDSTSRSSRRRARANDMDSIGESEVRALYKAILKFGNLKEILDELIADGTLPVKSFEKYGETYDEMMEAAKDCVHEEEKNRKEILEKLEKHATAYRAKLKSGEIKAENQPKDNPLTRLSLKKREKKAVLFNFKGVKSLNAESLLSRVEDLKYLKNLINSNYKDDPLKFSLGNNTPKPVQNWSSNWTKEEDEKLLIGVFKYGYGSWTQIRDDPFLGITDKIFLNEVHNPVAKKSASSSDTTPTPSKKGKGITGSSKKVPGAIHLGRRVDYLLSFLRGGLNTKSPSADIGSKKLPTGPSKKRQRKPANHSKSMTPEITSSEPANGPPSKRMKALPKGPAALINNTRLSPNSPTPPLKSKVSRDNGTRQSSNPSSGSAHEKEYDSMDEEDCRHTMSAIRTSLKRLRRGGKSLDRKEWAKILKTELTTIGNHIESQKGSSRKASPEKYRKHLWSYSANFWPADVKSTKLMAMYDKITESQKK
# Chain of Protein translocase subunit SecA (Escherichia coli (strain K12)) (P10408 whole entry): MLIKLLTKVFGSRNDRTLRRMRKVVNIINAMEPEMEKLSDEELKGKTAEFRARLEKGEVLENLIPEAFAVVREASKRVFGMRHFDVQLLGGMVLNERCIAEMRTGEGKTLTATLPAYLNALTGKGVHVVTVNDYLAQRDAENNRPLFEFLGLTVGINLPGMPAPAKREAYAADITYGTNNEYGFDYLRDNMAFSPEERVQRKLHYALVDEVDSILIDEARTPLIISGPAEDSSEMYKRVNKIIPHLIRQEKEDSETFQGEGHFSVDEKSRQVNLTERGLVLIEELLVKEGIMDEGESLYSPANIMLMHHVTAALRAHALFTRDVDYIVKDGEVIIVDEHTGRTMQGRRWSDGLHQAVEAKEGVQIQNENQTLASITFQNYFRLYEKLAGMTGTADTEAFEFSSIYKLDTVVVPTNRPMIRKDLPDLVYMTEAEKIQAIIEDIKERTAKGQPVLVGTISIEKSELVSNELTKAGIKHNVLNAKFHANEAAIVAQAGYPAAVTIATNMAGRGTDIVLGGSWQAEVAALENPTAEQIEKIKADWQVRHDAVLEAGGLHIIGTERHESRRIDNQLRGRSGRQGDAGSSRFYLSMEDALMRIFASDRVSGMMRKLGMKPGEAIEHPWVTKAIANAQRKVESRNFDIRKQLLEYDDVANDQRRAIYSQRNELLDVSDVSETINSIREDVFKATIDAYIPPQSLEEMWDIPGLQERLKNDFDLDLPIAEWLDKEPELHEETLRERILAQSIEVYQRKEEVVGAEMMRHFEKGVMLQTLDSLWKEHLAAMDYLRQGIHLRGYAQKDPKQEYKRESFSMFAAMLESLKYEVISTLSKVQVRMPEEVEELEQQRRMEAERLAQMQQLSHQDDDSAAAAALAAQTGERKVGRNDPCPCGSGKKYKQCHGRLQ
# Chain of Sialic acid-binding Ig-like lectin 9 (Homo sapiens) (Q9Y336 whole entry): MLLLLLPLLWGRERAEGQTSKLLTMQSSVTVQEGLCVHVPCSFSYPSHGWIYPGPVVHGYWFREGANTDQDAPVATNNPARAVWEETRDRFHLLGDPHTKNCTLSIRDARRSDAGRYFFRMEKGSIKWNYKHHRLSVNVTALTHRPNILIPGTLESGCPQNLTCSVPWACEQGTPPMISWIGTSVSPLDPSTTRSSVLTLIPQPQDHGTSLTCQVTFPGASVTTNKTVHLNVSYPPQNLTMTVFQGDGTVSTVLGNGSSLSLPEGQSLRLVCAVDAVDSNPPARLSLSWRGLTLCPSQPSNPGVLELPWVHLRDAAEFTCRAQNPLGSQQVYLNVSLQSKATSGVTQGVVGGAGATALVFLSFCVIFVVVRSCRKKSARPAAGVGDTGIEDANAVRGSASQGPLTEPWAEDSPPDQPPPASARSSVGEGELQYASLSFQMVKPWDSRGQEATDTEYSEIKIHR
Compound,Percent Effect [1] [%],Percent Effect [2] [%],Percent Effect [3] [%],Percent Effect [4] [%],Percent Effect (Trypanosoma cruzi) [%],Percent Effect [5] [%],Percent Effect [6] [%],Percent Effect (Homo sapiens) [%],Percent Effect [7] [%],Percent Effect [8] [%],Percent Effect [9] [%]
Cc1ccc(CN2CCCC3(COCCN(Cc4c[nH]nn4)C3)C2)o1 (stereo unspecified),-2.92,2.67,3.3,8.61,0.965,-22.8,0.855,4.18,7.29,10,-3.22
Cc1nc(CNC(=O)NCCc2ccc(N(C)C)cc2)cs1,-4.53,10.8,6.12,13.5,1.23,-5.61,-1.98,-15.3,9.36,18.5,-10.4
O=C(C1CCOCC1)N1C[C@@H]2C[C@@H](c3nc(C4CC4)cs3)O[C@@H]2C1,0.171,16.4,-11.2,8.5,3.57,-11.6,13.8,1.09,11.5,21,0.447
CC1CCN(c2ncc3c(n2)CN(c2ccccc2)C3=O)CC1,-5.32,5.2,-0.285,2.67,-5.8,-30.3,-5.82,-2.62,2.15,11.1,5.77
CCCc1cc(=O)n(CC(N)=O)c(-n2nc(C)cc2C)n1,-1.73,7.79,7.17,-1.59,2.46,-4.52,10.1,32,3.17,11.5,-9.6
COC(=O)c1cccc(NC(=O)CN2CCN(S(C)(=O)=O)CC2)c1,-1.95,16.2,0.0395,18.7,2.64,25.6,15.4,0.655,4.3,16.1,-4.76
Cc1nc(N)cc(C2CN(C(=O)c3ccn(C)n3)CCO2)n1 (stereo unspecified),-6.21,17.6,0.477,3.12,0.198,-3.94,10.4,8.03,3.23,16.9,-24.2
CCN1CC2(CCN(CCOCCO)CC2)CC(c2ccccc2)C1=O (stereo unspecified),-1.44,8,-14.6,3.65,0.292,-3.12,15.2,14.3,2.73,8.64,-6.05
Cc1n[nH]c(C)c1NC(=O)CN1CCn2c(nnc2C(C)C)C1,-0.613,2.6,7.19,2.99,2.06,2.74,5.42,-7.56,0,0,-16.6
CCc1nnc(CN2CCN(C(=O)c3ccccn3)CC2)o1,0.554,10.4,1.99,-1.91,-0.881,6.53,4.45,24.1,5.71,9.41,-20.1
Cc1ccc(NC2CCN(C(=O)c3ccc(Cl)o3)CC2)nn1,-6.79,0,5.42,-2.43,-6.01,1.15,17.4,24.5,0.49,-7.32,4.23
